Data on 40 molecules can be found in PubChem BioAssay (NCATS).

Inconclusive results are not listed. A call without a number means that no potency is given here. Activity calls are given as the source filed them. The call rests on the fitted dose curve; in most records, active means well fitted cell-killing curve with a large enough effect; inconclusive means small, poorly fitted or top-dose-only effect; inactive means flat fitted curve, though single readings scatter.

The experiment is described as follows: Cellular viability qHTS for adrenocortical cancer (ACC) cell line NCI-H295R (AID 1963990). Further: nearly all actives have a fitted effect of over 60% in size. The following applies: CellTiter-Glo ATP luminescence, 48 h; series mostly up to 46.1 µM. From the text: PI: Naris Nilubol, MD Surgical Oncology Program, National Cancer Institute (NCI) National Institute of Health (NIH), Bethesda, Maryland Adrenocortical cancer (ACC) is a rare malignancy with poor survival outcomes and few treatment options. Currently, mitotane is the only FDA-approved therapy for ACC. Although adjuvant radiation therapy is rarely utilized, it has the potential to improve survival in select cases. Through a quantitative high-throughput drug screen (qHTS), we identified auranofin (AF), a thioredoxin reductase (TXNRD) inhibitor, as a promising candidate drug. This study aims to evaluate whether AF can enhance the efficacy of radiation therapy in the treatment of ACC. Two human ACC cell lines, SW-13 and NCI-H295R, were screened using the National Center for Advancing Translational Sciences (NCATS) Pharmaceutical Collection (NPC) and the Mechanism Interrogation PlatE (MIPE) library (~4,991 compounds). CellTiter-Glo (Cat # G7570, Promega, Madison, WI) was utilized to measure cell viability. Described herein are the results of the corresponding viability assay.
PROTOCOL TABLE (as described by Inglese J, Shamu CE and Guy RK. 2007) SEQUENCE No. (e.g., 1, 2, 3, etc.); […] (e.g., Cells, Incubation, Reagent, etc.); VALUE; DESCRIPTION. 1; Cells; 5 uL; white, solid-bottom, 1536-well tissue-culture treated plates. 2; Time; overnight culture at 37C with 5% CO2. 3; Compounds and control; 23 nL; Kalypsis pin tool (Wako USA) equipped with a 1536-well pin head to transfer to the assay plates. 4; Time; 48 hours; 37C with 5% CO2. 5; Reagent; 4 uL; CellTiter-Glo luminescent substrate mix. 6; Time; 20 min at room temperature. 7; Detection; Luminescence; ViewLux plate reader NOTES (numbers refer to Sequence numbers above) 1. NCI-H295R cells were harvested from a T175 flask and resuspended in ITS-supplemented DMEM serum-free medium at a concentration of 300 000 cells/mL. Then 5 uL of resuspended cells were dispensed into each well of white, solid-bottom, 1536-well tissue-culture-treated plates using a multidrop combi dispenser. The plates were covered with stainless steel gasket lids. 2-3. The plates were cultured overnight at 37C with 5% CO2. Twenty-three nL of compounds (eight selected concentrations from the NPC / MIPE) or positive control (10 mM stock of bortezomib) in DMSO was transferred to each well of the assay plate using a pin tool (Kalypsys, San Diego, CA, USA). The final concentration of the compounds in the 5 uL assay volume ranged from 0.5 nM to 46 uM. 4-6. After 48 hours of incubation at 37C and 5% CO2, 4 uL of CellTilter-Glo luminescent substrate mix (Promega, Madison, WI, USA) was added to each well. Then the plates were incubated for 20 minutes at room temperature. 7. After incubation, luminescence was measured using a ViewLux plate reader (PerkinElmer, Waltham, MA, USA) with a clear filter was used to measure the number of metabolically competent cells. To determine compound activity in the qHTS assay, the titration-response data for each sample was plotted and modeled by a four-parameter logistic fit yielding IC50 and efficacy (maximal response) values. Raw plate reads for each titration point were normalized relative to positive control ([…], 100% inhibition) and DMSO-only wells (basal, 0%). REFERENCES: Inglese J, Shamu CE and Guy RK, Reporting data from high throughput screening of small molecule libraries, Nature Chemical Biology, 2007, 3(8): 438-441. doi.org/10.1038/nchembio0807-438.
In the case of `COc1ccc(C(c2ccc(OC)cc2)C(Cl)(Cl)Cl)cc1`, the Potency was 28200 nM (active). Next, `COC12C(COC(N)=O)C3=C(C(=O)C(C)=C(N)C3=O)N1CC1C2N1C` (stereo not given): 15800 nM (active); `COP(=S)(OC)Oc1ccc(S(=O)(=O)N(C)C)cc1`: “inactive”. For `CCC(=O)C(CCN(C)C)(c1ccccc1)c1ccccc1`, the Potency entry was “inactive”. As to `C/C1=C/C[C@@H](/C(C)=C/c2csc(C)n2)OC(=O)C[C@H](O)C(C)(C)C(=O)[C@H](C)[C@@H](O)[C@@H](C)CCC1`, the Potency is 22.4 nM (active). For `O=[N+]([O-])O[C@H]1CO[C@H]2[C@@H]1OC[C@H]2O[N+](=O)[O-]`, the Potency result was “inactive”.

In the case of `CC(C)[C@]12O[C@H]1[C@@H]1O[C@@]13[C@@]1(C)CCC4=C(COC4=O)[C@@H]1C[C@@H]1O[C@@]13C2=O`, the Potency was 631 nM (active). To `COc1ccc(C(CN(C)C)C2(O)CCCCC2)cc1` (stereo not given) belongs “inactive”. With `CCCCCCCCCC(=O)O[C@H]1CC[C@H]2[C@@H]3CCC4=CC(=O)CC[C@@H]4[C@H]3CC[C@]12C`, the Potency entry is “inactive”. With `CNC(=O)Oc1cccc2ccccc12`, the Potency result is “inactive”. Regarding `CCCCC(CC)COC(=O)c1ccccc1C(=O)OCC(CC)CCCC` (stereo not given), the Potency result is “inactive”. As for `COC1(CS(=O)c2ccccc2)CCN(CCc2c[nH]c3ccc(F)cc23)CC1` (stereo not given), the Potency result is “inactive”. Next, `CC(C)C[C@H](CN)CC(=O)O`: “inactive”; `CC(C)(O)/C=C\C(=O)[C@](C)(O)[C@H]1[C@H](O)C[C@]2(C)[C@@H]3CC=C4[C@@H](C=C(O)C(=O)C4(C)C)[C@]3(C)C(=O)C[C@@]12C`: 1260 nM (active); `O=[N+]([O-])c1cc([N+](=O)[O-])c2ccccc2c1`: “inactive”.

For `CCC(C)(C)c1ccc(O)cc1`, the Potency result was “inactive”.

As to `NN=C(N)N`, the Potency result is “inactive”.

In the case of `C#C[C@]1(O)CC[C@H]2[C@@H]3CCC4=CC(=O)CC[C@]4(C)[C@H]3CC[C@@]21C`, the Potency result is “inactive”.

As for `O=c1[nH]c2ccccc2n1C1CCN(Cc2ccc(-c3[nH]c4cc5ncnc5cc4nc3-c3ccccc3)cc2)CC1`, the Potency was 22400 nM (active).

As for `C/C=C(\C)C(=O)N[C@@H](c1ccccc1)[C@@H](O)C(=O)O[C@H]1C[C@@]2(O)[C@@H](OC(=O)c3ccccc3)[C@@H]3[C@]4(OC(C)=O)CO[C@@H]4C[C@H](O)[C@@]3(C)C(=O)[C@H](OC(C)=O)C(=C1C)C2(C)C`, the Potency is 891 nM (active). Next, `CCN(CC)CCN1C(=O)CN=C(c2ccccc2F)c2cc(Cl)ccc21`: “inactive”. Regarding `CN(C)c1cc2c(cc1Sc1nc3c(N)nccc3n1CCNCC(C)(C)C)OCO2`, the Potency was 2240 nM (active). Consider `C#CCOC(C(=O)OCCN(C)C)(c1ccccc1)c1ccccc1`, for which the Potency result is “inactive”. In the case of `CCCN1CCC[C@@H]2Cc3nc(N)ncc3C[C@H]21`, the Potency entry was “inactive”.

Consider `C[C@]12CC[C@H]3[C@@H](CCC4=CC(=O)CC[C@@H]43)[C@@H]1CC[C@@H]2OC(=O)CCC1CCCCC1`, for which the Potency result was “inactive”.

As for `COc1nn(CSP(=S)(OC)OC)c(=O)s1`, the Potency is 25100 nM (active). With `C[C@]12CC[C@H]3[C@@H](CCC4=CC(=O)CC[C@@H]43)[C@@H]1CC[C@@H]2OC(=O)CCc1ccco1`, the Potency was 18400 nM (active). As for `Cc1cc(O)ccc1Cl`, the Potency result is “inactive”.

Take `CCOC(=O)C(c1c(O)c2ccccc2oc1=O)c1c(O)c2ccccc2oc1=O`: the Potency result was “inactive”.

In the case of `Oc1ccc2c3c1O[C@H]1[C@@H](O)C=C[C@H]4[C@@H](C2)NCC[C@@]341`, the Potency result was “inactive”. For `NCC1(CC(=O)O)CCCCC1`, the Potency result was “inactive”.

For `CC[C@]1(O)CC[C@H]2[C@@H]3CCC4=CCCC[C@@H]4[C@H]3CC[C@@]21C`, the Potency was 2910 nM (active).

Regarding `O=[N+]([O-])c1ccc([As](=O)(O)O)cc1`, the Potency result was “inactive”. With `O=c1[nH]c2ccccc2n1C1CCNCC1`, the Potency entry is “inactive”. On to `CC(O)CN1CCN(CC(=O)[O-])CCN(CC(=O)[O-])CCN(CC(=O)[O-])CC1.[Gd+3]` (stereo not given), for which the Potency entry is “inactive”. Regarding `C[C@@H]1CN(Cc2ccc(F)cc2)CCN1C(=O)COc1ccc(Cl)cc1NC(N)=O`, the Potency was 20000 nM (active).

As to `O=C1c2ccccc2C(=O)c2ccccc21`, the Potency result is “inactive”. For `C[C@H](N)C(=O)c1ccccc1`, the Potency entry was “inactive”. Turning to `CCCN1CCO[C@@H]2c3cc(O)ccc3OC[C@H]21`, the Potency result is “inactive”.

In the case of `C[C@@H]1CC[C@@]2(OC1)O[C@H]1C[C@H]3[C@@H]4CC=C5C[C@@H](O[C@@H]6O[C@H](CO)[C@@H](O[C@@H]7O[C@@H](C)[C@H](O)[C@@H](O)[C@H]7O)[C@H](O)[C@H]6O[C@@H]6O[C@@H](C)[C@H](O)[C@@H](O)[C@H]6O)CC[C@]5(C)[C@H]4CC[C@]3(C)[C@H]1[C@@H]2C`, the Potency was 2240 nM (active).
